From PubChem BioAssay (EPA / NIEHS)
Inconclusive results are not listed. The source made the active and inactive calls. The calls were made as follows, unless noted: active = hit-call score of the fitted dose curve at least 0.9, where 1 is the maximum; inactive = score below 0.9.

Experiments:
[1] = ATG_Sox_CIS: Attagene CIS-FACTORIAL HepG2 Assay for human SRY-box transcription factor (SOX) (AID 2282960); details: HepG2 Attagene cis-factorial SOX reporter, mRNA; actives raise or lower the signal
Outline: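 HepG2 cells transiently transfected with multiple cis-regulated reporter units, then dosed for 24 h. Reporter mRNA quantified by RT-PCR, fluorescent labelling, HpaI digestion and capillary electrophoresis; bidirectional fit versus DMSO.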

[2] = ATG_SREBP_CIS: Attagene CIS-FACTORIAL HepG2 Assay for human Sterol Regulatory Element Binding (SREBP) (AID 2282962); details: HepG2 Attagene cis-factorial SREBP reporter, mRNA; actives raise or lower the signal
Outline: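 HepG2 cells transiently transfected with multiplexed cis-element reporter units report endogenous transcription factor activity. After 24 h of chemical exposure, reporter mRNA was quantified by RT-PCR, 6-FAM labelling, HpaI digestion and capillary electrophoresis; bidirectional fits used DMSO as baseline.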

[3] = target: Signal transducer and activator of transcription 3 (Homo sapiens) (UniProt P40763); experiment: ATG_STAT3_CIS: Attagene CIS-FACTORIAL HepG2 Assay for human Signal Transducer and Activator of Transcription 3 (STAT3) (AID 2282963); details: HepG2, Attagene cis-factorial STAT3 reporter transcription; actives raise or lower the signal
Signal transducer and activator of transcription 3 (Homo sapiens), sequence (P40763 whole entry, looked up): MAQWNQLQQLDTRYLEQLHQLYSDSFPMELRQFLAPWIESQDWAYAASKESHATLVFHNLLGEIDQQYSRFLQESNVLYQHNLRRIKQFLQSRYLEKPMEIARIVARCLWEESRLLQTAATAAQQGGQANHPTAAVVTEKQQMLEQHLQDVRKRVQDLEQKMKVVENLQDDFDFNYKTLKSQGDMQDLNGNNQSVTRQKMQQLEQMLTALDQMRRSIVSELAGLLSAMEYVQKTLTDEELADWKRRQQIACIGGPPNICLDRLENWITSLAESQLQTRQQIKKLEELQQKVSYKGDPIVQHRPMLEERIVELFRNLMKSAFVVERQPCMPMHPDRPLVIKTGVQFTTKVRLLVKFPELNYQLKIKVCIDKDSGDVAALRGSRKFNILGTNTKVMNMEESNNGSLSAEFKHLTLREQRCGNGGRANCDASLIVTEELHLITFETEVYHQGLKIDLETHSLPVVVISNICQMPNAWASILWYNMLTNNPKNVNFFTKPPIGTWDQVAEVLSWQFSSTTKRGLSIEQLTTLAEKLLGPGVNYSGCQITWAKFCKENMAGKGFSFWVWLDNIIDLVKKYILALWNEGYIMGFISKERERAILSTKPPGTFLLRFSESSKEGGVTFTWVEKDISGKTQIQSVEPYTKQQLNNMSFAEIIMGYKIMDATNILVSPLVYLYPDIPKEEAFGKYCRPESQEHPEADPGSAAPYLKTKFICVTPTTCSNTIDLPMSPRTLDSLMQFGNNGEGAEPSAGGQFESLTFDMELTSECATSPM
Outline: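 HepG2 cells transiently transfected with cis-element-driven multiple reporter transcription units; after 24 h chemical exposure, reporter mRNA measured by RT-PCR, 6-FAM primer-extension labelling, HpaI digestion and capillary electrophoresis. Bidirectional fitting versus DMSO baseline.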

[4] = ATG_TA_CIS: Attagene CIS-FACTORIAL HepG2 Assay for human TA Basal Promoter (AID 2282964); details: HepG2 Attagene CIS-factorial TA basal promoter reporter; actives raise or lower the signal
Outline: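 Multiplexed mRNA reporter assay, HepG2, 24 h. Reporter cDNA amplified, 6-FAM primer-extended, HpaI-cut, CE-sized; DMSO = negative control and baseline.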

[5] = ATG_TCF_b_cat_CIS: Attagene CIS-FACTORIAL HepG2 Assay for human T-Cell-Factor with beta-catenin (TCF/b-cat) (AID 2282965); details: HepG2 TCF/beta-catenin cis-reporter transcription, actives raise or lower the signal
Outline: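 Using capillary electrophoresis as the read-out, labelled reporter cDNA fragments from transiently transfected HepG2 were sized and quantified. Exposure lasted 24 hours; activity in either direction was referenced to DMSO.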

[6] = ATG_TAL_CIS: Attagene CIS-FACTORIAL HepG2 Assay for human TAL Basal Promoter (AID 2282966); details: HepG2 Attagene cis-factorial TAL promoter reporter; actives raise or lower the signal;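 also: background control endpoint measuring basal TAL promoter reporter mRNA not a specific factor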
Outline: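 HepG2 cells were transiently transfected with promoter-driven multiplexed reporter units and dosed for 24 h. Reporter mRNA was measured by RT-PCR with capillary electrophoresis fluorescence; bidirectional fits used DMSO as baseline, serving as a background control.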

[7] = ATG_TGFb_CIS: Attagene CIS-FACTORIAL HepG2 Assay for human Transforming Growth Factor (TGF) (AID 2282967); details: HepG2 Attagene CIS TGFb reporter, mRNA transcription; actives raise or lower the signal
Outline: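 Transcript-level reporter readout: HepG2 transfectants, 24 h exposure, RNA to cDNA, reporter-specific PCR, fluorescent primer extension, capillary sizing against ROX standards. Gain- or loss-of-signal relative to DMSO.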

[8] = ATG_VDRE_CIS: Attagene CIS-FACTORIAL HepG2 Assay for human Vitamin D Receptor Element (VDRE) (AID 2282968); details: HepG2 VDRE cis-reporter transcription, actives raise or lower the signal
Outline: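 HepG2 cells transiently transfected with cis-element reporter units, dosed 24 h; reporter mRNA measured by RT-PCR, 6-FAM labeling, HpaI digestion and capillary electrophoresis. Activity fitted bidirectionally against DMSO baseline.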

[9] = target: X-box-binding protein 1 (Homo sapiens) (UniProt P17861); experiment: ATG_Xbp1_CIS: Attagene CIS-FACTORIAL HepG2 Assay for human X-box Binding Protein 1 (XBP1) (AID 2282972); details: HepG2 XBP1 cis-element reporter, Attagene multiplex; actives raise or lower the signal
X-box-binding protein 1 (Homo sapiens), sequence (P17861 whole entry, looked up): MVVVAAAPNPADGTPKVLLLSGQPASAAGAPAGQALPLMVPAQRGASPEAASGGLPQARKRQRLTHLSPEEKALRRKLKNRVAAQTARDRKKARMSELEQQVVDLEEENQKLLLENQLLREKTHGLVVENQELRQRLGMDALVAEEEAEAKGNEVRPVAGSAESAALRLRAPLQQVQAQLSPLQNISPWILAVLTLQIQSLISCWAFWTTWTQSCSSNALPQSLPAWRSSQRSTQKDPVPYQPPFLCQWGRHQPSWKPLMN
Outline: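 HepG2 cells transiently transfected with cis-regulated multiple reporter transcription units; endogenous transcription factor activity measured 24 hours after chemical dosing. Reporter mRNA quantified by RT-PCR, 6-FAM primer extension, HpaI digestion and capillary electrophoresis; bidirectional fitting versus DMSO.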

[10] = ATG_M_19_TRANS: Attagene TRANS-FACTORIAL HepG2 Assay for M19 Transcription Factor (Internal Marker) (AID 2282974; active = hit-call score of the fitted dose curve at least 0.9, where 1 is the maximum); details: HepG2 Attagene TRANS-FACTORIAL M19 internal marker reporter
Outline: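 HepG2 transiently transfected with GAL4-UAS multiplex reporter constructs, exposed 24 h; reporter RNA quantified by RT-PCR, 6-FAM labeling, HpaI digestion and capillary electrophoresis; internal background marker fitted upward versus DMSO.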

[11] = ATG_GAL4_TRANS: Attagene TRANS-FACTORIAL HepG2 Assay for GAL4 (Internal Marker) (AID 2282976; active = hit-call score of the fitted dose curve at least 0.9, where 1 is the maximum); details: HepG2 Attagene TRANS GAL4 internal marker reporter
Outline: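 HepG2 cells transiently transfected with multiplexed GAL4-UAS reporter constructs were dosed for 24 h. Reporter mRNA was measured by RT-PCR, 6-FAM primer extension, HpaI digestion and capillary electrophoresis, and gain of signal was fitted relative to DMSO.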

[12] = target: Estrogen-related receptor gamma (Homo sapiens) (UniProt P62508); experiment: ATG_ERRg_TRANS: Attagene TRANS-FACTORIAL HepG2 Assay for human Estrogen-Related Receptor gamma (ERRg) (AID 2282977; active = hit-call score of the fitted dose curve at least 0.9, where 1 is the maximum;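 also: hits increase reporter signal over DMSO so potencies reflect activators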); details: HepG2 Attagene TRANS reporter, ERRg transactivation
Outline: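 Transient HepG2 transfectants, 24 h compound exposure, GAL4-UAS reporter mRNA by RT-PCR/6-FAM labelling/capillary electrophoresis; positive direction vs DMSO.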

[13] = target: Oxysterols receptor LXR-alpha (Homo sapiens) (UniProt Q13133); experiment: ATG_LXRa_TRANS: Attagene TRANS-FACTORIAL HepG2 Assay for human Liver X Receptor alpha (LXRa) (AID 2282980; active = hit-call score of the fitted dose curve at least 0.9, where 1 is the maximum); details: HepG2 Attagene TRANS reporter, LXRa transactivation
Oxysterols receptor LXR-alpha (Homo sapiens), sequence (Q13133 whole entry, looked up, the tested form may be a part): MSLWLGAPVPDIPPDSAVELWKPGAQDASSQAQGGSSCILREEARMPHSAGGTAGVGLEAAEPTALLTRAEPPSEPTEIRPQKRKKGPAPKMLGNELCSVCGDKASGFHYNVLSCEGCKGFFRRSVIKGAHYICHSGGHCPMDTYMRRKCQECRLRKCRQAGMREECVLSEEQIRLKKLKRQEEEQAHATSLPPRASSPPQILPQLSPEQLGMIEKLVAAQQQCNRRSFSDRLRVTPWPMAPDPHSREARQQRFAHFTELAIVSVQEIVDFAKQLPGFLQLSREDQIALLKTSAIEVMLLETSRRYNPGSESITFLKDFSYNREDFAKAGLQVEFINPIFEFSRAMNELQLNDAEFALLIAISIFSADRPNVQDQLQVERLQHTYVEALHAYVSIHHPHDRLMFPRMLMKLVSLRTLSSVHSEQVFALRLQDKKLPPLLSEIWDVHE
Outline: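 HepG2 cells were transiently transfected with multiplexed reporter units driven by chimeric LXRa–GAL4 fusion proteins, then dosed for 24 h. Reporter mRNA was quantified by RT-PCR, fluorescent labelling and capillary electrophoresis; gain of signal fitted against DMSO baseline.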

[14] = target: Transcription factor Sp1 (Homo sapiens) (UniProt P08047); experiment: ATG_Sp1_CIS: Attagene CIS-FACTORIAL HepG2 Assay for human Specificity Protein 1 (Sp1) (AID 2282961); details: HepG2 Sp1 cis-reporter transcription, actives raise or lower the signal
Transcription factor Sp1 (Homo sapiens), sequence (P08047 whole entry, looked up): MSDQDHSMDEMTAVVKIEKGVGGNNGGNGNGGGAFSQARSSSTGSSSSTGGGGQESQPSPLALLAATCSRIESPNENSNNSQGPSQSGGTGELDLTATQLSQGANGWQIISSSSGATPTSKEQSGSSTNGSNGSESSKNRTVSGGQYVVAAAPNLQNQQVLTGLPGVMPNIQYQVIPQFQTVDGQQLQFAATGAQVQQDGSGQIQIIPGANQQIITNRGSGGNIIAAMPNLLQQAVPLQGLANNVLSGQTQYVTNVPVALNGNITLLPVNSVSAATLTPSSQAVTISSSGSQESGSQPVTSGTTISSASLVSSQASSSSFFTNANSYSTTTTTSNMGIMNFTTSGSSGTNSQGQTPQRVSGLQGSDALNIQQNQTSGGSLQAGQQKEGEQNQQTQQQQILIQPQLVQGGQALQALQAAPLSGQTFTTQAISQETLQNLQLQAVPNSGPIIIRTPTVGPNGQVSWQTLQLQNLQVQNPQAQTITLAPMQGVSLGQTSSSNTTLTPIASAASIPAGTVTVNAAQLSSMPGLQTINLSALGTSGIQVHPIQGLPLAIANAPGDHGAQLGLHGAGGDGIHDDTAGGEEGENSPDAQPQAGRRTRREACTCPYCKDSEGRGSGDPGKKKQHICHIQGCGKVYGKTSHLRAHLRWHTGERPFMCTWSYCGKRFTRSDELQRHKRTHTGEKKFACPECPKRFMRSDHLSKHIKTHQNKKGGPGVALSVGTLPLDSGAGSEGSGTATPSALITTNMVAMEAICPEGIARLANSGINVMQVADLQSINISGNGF
Outline: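 HepG2 cells transiently transfected with multiplexed cis-regulated reporter constructs, chemical exposure 24 h. Reporter mRNA quantified by RT-PCR with capillary electrophoresis; bidirectional fit relative to DMSO.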

[15] = target: Nuclear receptor subfamily 1 group I member 3 (Homo sapiens) (UniProt Q14994); experiment: ATG_CAR_TRANS: Attagene TRANS-FACTORIAL HepG2 Assay for human Constitutive Androstane Receptor (CAR) (AID 2282969; active = hit-call score of the fitted dose curve at least 0.9, where 1 is the maximum;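 also: activators raise reporter mRNA above DMSO so AC50 marks induction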); details: HepG2 Attagene TRANS-FACTORIAL CAR reporter
Nuclear receptor subfamily 1 group I member 3 (Homo sapiens), sequence (Q14994 whole entry, looked up, the tested form may be a part): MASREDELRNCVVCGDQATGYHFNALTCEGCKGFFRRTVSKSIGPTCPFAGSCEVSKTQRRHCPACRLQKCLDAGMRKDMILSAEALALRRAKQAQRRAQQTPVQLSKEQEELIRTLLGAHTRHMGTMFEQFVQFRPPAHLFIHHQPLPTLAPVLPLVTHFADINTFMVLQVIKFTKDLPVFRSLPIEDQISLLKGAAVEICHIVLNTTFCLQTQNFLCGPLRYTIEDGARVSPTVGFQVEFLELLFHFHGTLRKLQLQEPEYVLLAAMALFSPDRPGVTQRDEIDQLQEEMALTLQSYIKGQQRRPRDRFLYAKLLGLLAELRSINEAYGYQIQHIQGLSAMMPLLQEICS
Outline: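 HepG2 cells transiently transfected with multiplexed GAL4-UAS reporter units expressing chimeric NR-Gal4 proteins; compound exposure 24 h. Reporter mRNA measured by RT-PCR, 6-FAM labelling, HpaI digestion and capillary electrophoresis; gain-of-signal fitted against DMSO baseline.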

[16] = target: Bile acid receptor (Homo sapiens) (UniProt Q96RI1); experiment: ATG_FXR_TRANS: Attagene TRANS-FACTORIAL HepG2 Assay for Farnesoid X Receptor (FXR) (AID 2282979; active = hit-call score of the fitted dose curve at least 0.9, where 1 is the maximum;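 also: hits raise reporter mRNA above DMSO so AC50 marks FXR activation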); details: HepG2 Attagene TRANS FXR-GAL4 reporter transcription
Bile acid receptor (Homo sapiens), sequence (Q96RI1 whole entry, looked up, the tested form may be a part): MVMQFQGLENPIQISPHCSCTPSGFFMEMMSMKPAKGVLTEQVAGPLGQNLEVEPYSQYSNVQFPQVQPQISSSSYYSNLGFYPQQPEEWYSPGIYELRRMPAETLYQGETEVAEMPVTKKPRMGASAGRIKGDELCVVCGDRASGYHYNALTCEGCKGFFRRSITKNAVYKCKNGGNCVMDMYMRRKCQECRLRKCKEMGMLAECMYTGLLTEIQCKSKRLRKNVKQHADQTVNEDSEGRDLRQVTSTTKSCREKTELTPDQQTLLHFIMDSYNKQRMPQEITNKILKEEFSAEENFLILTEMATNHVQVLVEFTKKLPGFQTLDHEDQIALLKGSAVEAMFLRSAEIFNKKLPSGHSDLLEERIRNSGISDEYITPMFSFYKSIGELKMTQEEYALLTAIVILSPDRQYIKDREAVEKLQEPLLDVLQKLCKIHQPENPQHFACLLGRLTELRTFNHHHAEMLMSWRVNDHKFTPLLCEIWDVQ
Outline: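 HepG2 cells transiently transfected with reporter constructs in which a chimeric FXR-GAL4 protein drives a GAL4-UAS reporter; 24 h compound exposure. Reporter mRNA measured by RT-PCR, FAM labelling, HpaI digestion and capillary electrophoresis; gain-of-signal versus DMSO.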

[17] = target: Estrogen receptor (Homo sapiens) (UniProt P03372); experiment: ATG_ERa_TRANS: Attagene TRANS-FACTORIAL HepG2 Assay for human Estrogen Receptor alpha (ERa) (AID 2282970; active = hit-call score of the fitted dose curve at least 0.9, where 1 is the maximum); details: HepG2 Attagene TRANS ERa GAL4 reporter, mRNA
Estrogen receptor (Homo sapiens), sequence (P03372 whole entry, looked up, the tested form may be a part): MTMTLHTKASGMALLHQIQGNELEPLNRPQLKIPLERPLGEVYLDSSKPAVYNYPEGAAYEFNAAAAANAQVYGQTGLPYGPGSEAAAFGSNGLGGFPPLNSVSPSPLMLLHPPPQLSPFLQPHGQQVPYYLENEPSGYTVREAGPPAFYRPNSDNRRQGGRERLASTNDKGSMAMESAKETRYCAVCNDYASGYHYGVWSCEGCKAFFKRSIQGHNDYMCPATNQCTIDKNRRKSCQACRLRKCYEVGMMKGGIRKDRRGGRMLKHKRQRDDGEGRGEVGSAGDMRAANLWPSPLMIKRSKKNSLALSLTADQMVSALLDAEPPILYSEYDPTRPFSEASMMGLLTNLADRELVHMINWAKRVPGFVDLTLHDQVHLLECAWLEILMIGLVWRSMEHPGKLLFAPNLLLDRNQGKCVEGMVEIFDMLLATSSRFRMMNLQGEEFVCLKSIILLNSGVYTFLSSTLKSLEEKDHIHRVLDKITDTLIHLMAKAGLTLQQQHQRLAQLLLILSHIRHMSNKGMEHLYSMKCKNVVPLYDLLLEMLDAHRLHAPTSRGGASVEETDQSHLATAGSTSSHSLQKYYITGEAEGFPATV
Outline: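 HepG2 cells transiently transfected with multiplexed GAL4-UAS reporter units; ERa activity read via exogenous chimeric NR-Gal4 protein. After 24 hour compound exposure, reporter mRNA measured by RT-PCR with 6-FAM labelling and capillary electrophoresis; gain-of-signal fitted relative to DMSO.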

[18] = target: Steroid hormone receptor ERR1 (Homo sapiens) (UniProt P11474); experiment: ATG_ERRa_TRANS: Attagene TRANS-FACTORIAL HepG2 Assay for human Estrogen-Related Receptor alpha (ERRa) (AID 2282971; active = hit-call score of the fitted dose curve at least 0.9, where 1 is the maximum); details: HepG2 Attagene TRANS reporter, ERRa transactivation
Steroid hormone receptor ERR1 (Homo sapiens), sequence (P11474 whole entry, looked up, the tested form may be a part): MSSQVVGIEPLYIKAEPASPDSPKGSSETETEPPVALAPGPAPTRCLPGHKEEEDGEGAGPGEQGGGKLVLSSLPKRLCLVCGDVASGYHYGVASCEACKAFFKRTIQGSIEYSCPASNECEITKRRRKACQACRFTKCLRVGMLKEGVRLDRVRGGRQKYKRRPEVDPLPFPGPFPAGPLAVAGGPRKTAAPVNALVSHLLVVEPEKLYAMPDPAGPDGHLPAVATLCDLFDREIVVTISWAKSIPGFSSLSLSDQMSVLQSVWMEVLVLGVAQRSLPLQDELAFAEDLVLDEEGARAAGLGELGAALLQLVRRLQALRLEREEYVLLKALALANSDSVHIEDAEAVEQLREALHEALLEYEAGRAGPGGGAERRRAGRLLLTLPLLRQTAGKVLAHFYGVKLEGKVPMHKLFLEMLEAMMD
Outline: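 HepG2 cells transiently transfected with multiplexed GAL4-UAS reporter units reading chimeric ERRa-Gal4 activity; 24 h compound exposure. Reporter mRNA measured by RT-PCR, 6-FAM labelling, HpaI digest and capillary electrophoresis; gain of signal fitted versus DMSO baseline.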

[19] = target: Androgen receptor (Homo sapiens) (UniProt P10275); experiment: ATG_AR_TRANS: Attagene TRANS-FACTORIAL HepG2 Assay for human Androgen Receptor (AR) (AID 2282973; active = hit-call score of the fitted dose curve at least 0.9, where 1 is the maximum); details: HepG2 Attagene TRANS-FACTORIAL AR reporter transcription
Outline: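 HepG2 cells transiently transfected with multiplexed GAL4-UAS reporter units and chimeric NR-Gal4 fusion; 24 h compound exposure. Reporter mRNA measured by RT-PCR, 6-FAM labelling, HpaI digestion and capillary electrophoresis; gain-of-signal fitted relative to DMSO baseline.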

[20] = target: Glucocorticoid receptor (Homo sapiens) (UniProt P04150); experiment: ATG_GR_TRANS: Attagene TRANS-FACTORIAL HepG2 Assay for human Glucocorticoid Receptor (GR) (AID 2282978; active = hit-call score of the fitted dose curve at least 0.9, where 1 is the maximum;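 also: activators score as hits since higher reporter transcript over DMSO is fitted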); details: HepG2 Attagene TRANS GR reporter, mRNA transcription
Glucocorticoid receptor (Homo sapiens), sequence (P04150 whole entry, looked up, the tested form may be a part): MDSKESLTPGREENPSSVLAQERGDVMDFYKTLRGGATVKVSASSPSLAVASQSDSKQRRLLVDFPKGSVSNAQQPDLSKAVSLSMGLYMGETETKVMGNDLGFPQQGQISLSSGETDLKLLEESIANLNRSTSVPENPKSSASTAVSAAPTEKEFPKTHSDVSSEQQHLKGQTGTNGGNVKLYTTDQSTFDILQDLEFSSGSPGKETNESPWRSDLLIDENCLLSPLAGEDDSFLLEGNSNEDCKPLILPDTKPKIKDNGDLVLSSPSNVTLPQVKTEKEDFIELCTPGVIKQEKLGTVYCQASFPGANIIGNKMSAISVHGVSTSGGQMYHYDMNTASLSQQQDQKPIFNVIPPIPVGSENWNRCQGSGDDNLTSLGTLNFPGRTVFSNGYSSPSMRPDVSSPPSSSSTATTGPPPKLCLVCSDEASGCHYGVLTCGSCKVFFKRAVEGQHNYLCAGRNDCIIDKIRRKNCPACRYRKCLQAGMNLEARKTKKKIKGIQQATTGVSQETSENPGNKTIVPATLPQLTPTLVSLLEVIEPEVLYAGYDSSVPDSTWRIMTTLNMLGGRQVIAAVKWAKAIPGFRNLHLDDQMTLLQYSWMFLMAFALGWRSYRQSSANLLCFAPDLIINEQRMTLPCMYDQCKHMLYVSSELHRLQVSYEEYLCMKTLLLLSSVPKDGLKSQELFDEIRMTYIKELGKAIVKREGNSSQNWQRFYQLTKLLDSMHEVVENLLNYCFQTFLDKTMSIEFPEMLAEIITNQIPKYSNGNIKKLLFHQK
Outline: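 HepG2 cells transiently transfected with GAL4-UAS reporter units and exogenous GR-Gal4 chimera, dosed 24 h. Reporter mRNA by RT-PCR, FAM labeling, HpaI digest and capillary electrophoresis; gain-of-signal fit versus DMSO.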

Measured: outcome

OCCCCO
inactive: [1] | [2] | [3] | [4] | [5] | [6] | [7] | [8] | [9] | [10] | [11] | [12] | [13]

CCCCCCCCCCCCc1cccc(S(=O)(=O)O)c1
inactive: [1] | [14] | [3] | [5] | [6] | [7] | [15]

Cc1cccc(OP(=O)(Oc2cccc(C)c2)Oc2cccc(C)c2)c1
inactive: [1] | [2] | [3] | [4] | [5] | [6] | [7] | [15] | [9] | [10] | [16]

N#Cc1cccnc1
inactive: [1] | [2] | [3] | [4] | [5] | [6] | [7] | [8] | [17] | [18] | [9] | [10] | [11]

O=C(O)CC(O)(CC(=O)O)C(=O)O
inactive: [1] | [2] | [3] | [4] | [5] | [6] | [7] | [8] | [9] | [10] | [13]

C=CC(Cl)CCl (stereo unspecified)
inactive: [1] | [2] | [3] | [4] | [5] | [6] | [7] | [8] | [19] | [16]

Nc1ncn[nH]1
inactive: [1] | [14] | [3] | [5] | [6] | [7] | [15] | [9]

ClCCCCl
inactive: [1] | [2] | [3] | [4] | [5] | [6] | [7] | [8] | [15] | [9] | [20] | [16]

CCOC(=O)Cc1ccccc1
inactive: [1] | [3] | [4] | [5] | [6] | [7] | [8] | [15] | [9] | [10] | [11] | [16] | [13]

COc1ccc([N+](=O)[O-])cc1O
inactive: [1] | [14] | [3] | [4] | [6] | [7] | [8] | [17] | [9] | [11] | [20] | [16] | [13]
